The test system of assay [1] is Jurkat. Kind of assay: mean cell size (FSC-A) relative to DMSO control (fraction of control); higher = larger cells. The note with it: 48 h. The procedure, abridged:
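Jurkat cells at 600 cells/µl were incubated for 1 h and then treated for 48h with the Enzo Screen-Well FDA Approved Drug Library v2.0 at 25µM, with DMSO at 0.9% (v/v) final. Compounds that reduced counts below 20% of controls were retested in 10-fold dilutions down to 25nM. Cell count and mean cell size, taken as forward scatter area, were measured by flow cytometry relative to solvent-only controls. Each plate carried 6-12 controls, and values are means of 3 biological replicates.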

The test system of assay [2] is Jurkat. As to the kind of experiment: cell count relative to DMSO control (fraction of control); higher = more cells (less growth inhibition). The note with it: 48 h.

Structures can show the parent of a compound that is named as a salt. ± gives the standard deviation.

`O=C1N=C(O)CN1N=Cc1ccc(-c2ccc([N+](=O)[O-])cc2)o1` [Dantrolene·Na] (concentration: 25 µM): the mean cell size in assay [1] was determined as 1 ± 0.021. The cell count in assay [2] was 0.837 ± 0.068.

Turning to `COc1ccc([C@@H]2Sc3ccccc3N(CCN(C)C)C(=O)[C@@H]2OC(C)=O)cc1` [Diltiazem·HCl] (concentration: 25 µM), the mean cell size in assay [1] is 0.959 ± 0.053. In assay [2], this compound returned a cell count of 0.359 ± 0.13.

`CC(C)(C(=O)O)c1ccc(C(O)CCCN2CCC(C(O)(c3ccccc3)c3ccccc3)CC2)cc1` (stereo not drawn) [Fexofenadine·HCl] (concentration: 25 µM): the mean cell size in assay [1] amounted to 0.996 ± 0.041. Also, the cell count in assay [2] worked out at 0.725 ± 0.024.

Turning to `Nc1ccn(C[C@@H](CO)OCP(=O)(O)O)c(=O)n1` [Cidofovir] (concentration: 25 µM), the mean cell size in assay [1] stood at 1.13 ± 0.057. The cell count in assay [2] was found to be 0.593 ± 0.094.

Turning to `CC(C)(O)c1ccccc1CC[C@@H](SCC1(CC(=O)O)CC1)c1cccc(/C=C/c2ccc3ccc(Cl)cc3n2)c1` [Montelukast·Na] (concentration: 25 µM), the mean cell size in assay [1] is 1.02 ± 0.077. The cell count in assay [2] came out at 0.476 ± 0.16.

`CC1Cc2ccccc2N1NC(=O)c1ccc(Cl)c(S(N)(=O)=O)c1` (stereo not drawn) [Indapamide] (concentration: 25 µM) displayed a mean cell size in assay [1] of 0.978 ± 0.023. This compound also returned a cell count in assay [2] of 0.497 ± 0.11.

As to `O=P(O)(O)C(Sc1ccc(Cl)cc1)P(=O)(O)O` [Tiludronate Disodium] (concentration: 25 µM), the mean cell size in assay [1] came to 0.961 ± 0.06. Further, the cell count in assay [2] was found to be 0.663 ± 0.15.

Compound `CNC(=O)c1cc(Oc2ccc(NC(=O)Nc3ccc(Cl)c(C(F)(F)F)c3)cc2)ccn1` [Sorafenib Tosylate] (concentration: 2.5 µM) gave a mean cell size in assay [1] of 0.919 ± 0.022. The same compound gave a cell count in assay [2] of 0.999 ± 0.032.

Turning to `CC1(C)S[C@@H]2[C@H](NC(=O)COc3ccccc3)C(=O)N2[C@H]1C(=O)O` [Penicillin V Potassium] (concentration: 25 µM), the mean cell size in assay [1] came to 0.994 ± 0.015. The compound also came in with a cell count in assay [2] of 1.09 ± 0.09.

Source of the values: the supplement of paper PMC4709259.
